Values joined by “and” are separate entries in the source; they are usually repeats but may differ in a detail not shown here. Identical values can stand only once. The campaign covered roughly 4,300 compounds. About 3,000 (70%) were called active.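 Rule for the calls: active = inhibition above a per-plate cutoff, the mean inhibition of sample wells plus 3 SD (cut at about 35% in these data); inactive = the rest.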 The set was probably picked from earlier hits. The list is a sample of the results. Where a structure was tested more than once in an assay, its records may differ in their call.
Assay: small molecules binding CAG repeat RNA – biochemical, fluorescence, confirmation (AID 652065);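 note: loss of TO-PRO-1 fluorescence as compound displaces dye from 1x1 AA loop RNA; 0% = DMSO only wells and 100% = 100 µM mitoxantrone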
Settings: r(CAG) RNA repeat, TO-PRO-1 dye displacement fluorescence; at 3 µM; stronger effect = higher value

SMILES | inhibition
COc1ccc(NS(=O)(=O)c2cc(NC(=O)CC(=O)c3ccc([N+](=O)[O-])cc3)ccc2C)cc1 | 44.4% (active)
C=CCSc1nsc(NC(=O)Nc2cccc(C(C)=O)c2)n1 | 34.4% (inactive)
Cc1ccc(C(=O)O)cc1-c1ccc(/C=C2\SC(=O)N(CC(=O)Nc3ccc4c(c3)OCO4)C2=O)o1 | 85.1% (active)
COc1cc(OC)c(S(=O)(=O)Nc2ccccc2C(=O)O)cc1S(=O)(=O)Nc1ccccc1C(=O)O | 39.9% (active)
Fc1cccc(Cc2c(-c3cccc(Cl)c3)nc3ccc(Br)cn23)c1 | 40.3% (active)
Cc1ccc([C@@H]2CC=C(C(=O)O)[C@H](c3cccc(Cl)c3)N2S(=O)(=O)c2ccc(C)cc2)cc1 | 80.4% (active)
O=C(CCc1ccccc1Cl)Nc1ccc(S(=O)(=O)Nc2nccs2)cc1 | 39.1% (active)
Cc1ccc(S(=O)(=O)N2[C@@H](c3ccc(Br)cc3)C(C(=O)O)=C[C@H]2CC2CCCC2)cc1 | 72.6% (active)
Cn1c2ccccc2c2cc(/C=C(\NC(=O)c3ccccc3)C(=O)NCC(=O)O)ccc21 | 39.8% (active)
COc1ccc(Cl)cc1-n1c(=S)sc2c(=O)n(-c3ccc(F)cc3)c(SCC(=O)O)nc21 | 28.9% (inactive)
CCN1C(=O)/C(=C2/Sc3ccccc3N2CCCS(=O)(=O)O)SC1=S | 29.9% (inactive) and 46.4% (active)
CC[C@@H](C)[C@H](NC(=O)CCc1c(C)c2cc3c4c(oc3c(C)c2oc1=O)CCCC4)C(=O)O | 52.4% (active)
Cc1cccc(OCC(=O)Nc2ccc(C(=O)O)cc2NC(=O)COc2cccc(C)c2)c1 | 44.8% (active)
COc1cc(/C=C2/C(=O)NN(c3cccc(Cl)c3)C2=O)cc(Br)c1O | 24.5% (inactive)
COc1cc2ccccc2cc1C(=O)Nc1ccc(S(=O)(=O)Nc2cc(C)on2)cc1 | 58.8% (active)
CC1(C(=O)NS(=O)(=O)Cc2cccc(Cl)c2)CCN1C(=O)Cc1ccc(Cl)cc1Cl (stereo not given) | 78.9% (active)
CC(C)c1nc(SCC(=O)Nc2cccc(C(=O)O)c2)c2c3c(sc2n1)CCCC3 | 61.1% (active)
C=C1c2c(Cl)ccc(O)c2C(O)=C2C(=O)[C@]3(O)C(O)=C(C(N)=O)C(=O)[C@@H](N(C)C)[C@@H]3[C@@H](O)C12 (stereo not given in full) | 70.9% (active)
COc1ccc(Br)cc1/C=N/Nc1ccc(S(=O)(=O)Nc2ccccc2C(=O)O)cc1[N+](=O)[O-] | 93.4% (active)
Cc1cc(C)c2nc(-c3cccnc3)cc(C(=O)Nc3ccc(S(=O)(=O)Nc4onc(C)c4C)cc3)c2c1 | 83.2% (active)
Nc1[nH]c(=S)nc2nc(-c3ccccc3)c(-c3ccccc3)nc12 | 15.6% (inactive)
CCCCCCC(=O)Nc1nc(C)c(-c2csc(Nc3cc(Cl)ccc3OC)n2)s1 | 21.8% (inactive)
N#Cc1c(-c2ccccc2)nc(SCc2ccc([N+](=O)[O-])cc2)[nH]c1=O | 58.7% (active)
Nc1cccc(-c2cc(-c3ccccc3)nc(-c3cccc(N)c3)n2)c1 | 21.8% (inactive)
O=S(=O)(Nc1ccc(O)c2ccccc12)c1ccc(OC(F)(F)F)cc1 | 52.9% (active)
COc1cccc(/C=N/Nc2ccc(S(=O)(=O)Nc3ccccc3C(=O)O)cc2[N+](=O)[O-])c1O | 93.9% (active)
Cc1ccc2cc(/C=N/Nc3ccc(C(=O)O)cc3)c(Cl)nc2c1 | 46.6% (active)

SMILES | inhibition
O=C(Nc1ccccc1)Nc1nnc(COc2ccccc2F)s1 | 42.2% (active)
N#Cc1ccccc1CN1C(=O)S/C(=C/c2cccn2-c2cccc(C(=O)O)c2)C1=O | 63.3% (active)
Cc1c(CCC(=O)N[C@@H](CC(C)C)C(=O)O)c(=O)oc2c(C)c3oc4c(c3cc12)CCCC4 | 48.4% (active)
Cc1cc(C)cc(Oc2c(C(F)(F)F)oc3cc(OCC(=O)O)ccc3c2=O)c1 | 27.1% (inactive)
COC(=O)c1c(NC(=O)C2CC(C)=C(C)CC2C(=O)O)sc2c1CCCCC2 (stereo not given) | 66.4% (active)
NS(=O)(=O)c1ccc(N=Nc2c(O)[nH]c3ccc(Br)cc23)cc1 | 18.8% (inactive)
O=c1oc(-c2ccccc2NS(=O)(=O)c2ccc(Cl)cc2)nc2ccccc12 | 17.2% (inactive)
O=C(Nc1cccc(F)c1)c1cc(-c2ccco2)nc2ccccc12 | 4.09% (inactive)
COc1ccc(NS(=O)(=O)c2cc(C(=O)Nc3ccccc3C(=O)O)ccc2C)cc1 | 52% (active)
Cc1ccc(/C=C/C(=O)Nc2ccc([N+](=O)[O-])c(NC(=O)/C=C/c3ccc(C)o3)c2)o1 | 47.7% (active)
O=C(N[C@@H](Cc1c[nH]c2ccccc12)C(=O)O)OCC1c2ccccc2-c2ccccc21 | 63.4% (active)
O=[N+]([O-])c1cc(Br)c(O)c(/C=N/Nc2nc3ccccc3s2)c1 | 94.7% (active)
Cc1cc(NS(=O)(=O)c2ccc(NC(=O)CSc3nnc(-c4ccc(C(C)(C)C)cc4)n3Cc3ccco3)cc2)nc(C)n1 | 23.6% (inactive)
Cc1cc(/C=N/Nc2ccc([N+](=O)[O-])cn2)c(C)n1-c1cccc(C(=O)O)c1 | 35% (active)
CCc1ccc(N2CC(C(=O)Nc3ccc(S(=O)(=O)Nc4nccs4)cc3)CC2=O)cc1 (stereo not given) | 42% (active)
CC(C)(C)C1C/C(=C/c2ccco2)C(=O)/C(=C/c2ccco2)C1 (stereo not given) | 44.2% (active)
COc1ccc(/C=C/C(=O)c2ccc(NS(=O)(=O)c3ccc(C)cc3)cc2)cc1O | 54.9% (active)
CC(=O)Nc1ccc(S(=O)(=O)N(CCc2ccccc2)CC(=O)N/N=C/c2ccc(C(=O)O)cc2)cc1 | 28.1% (inactive)
Clc1ccccc1CSc1nnc(-c2ccco2)c(-c2ccco2)n1 | 59.9% (active)
Cc1ccc(NC(=O)CSc2sc3c(O)cc(=O)[nH]c3c2C#N)cc1C | 27.9% (inactive)
Cc1ccc(C(=O)/C=C/Nc2ccc(S(=O)(=O)Nc3onc(C)c3C)cc2)cc1 | 62.5% (active)
CC1CCCCN1S(=O)(=O)c1ccc(C(=O)Nc2nnc(-c3cccs3)o2)cc1 (stereo not given) | 40.6% (active)
Cc1cc2nc(-c3ccco3)c(Cc3cccc(F)c3)n2c(C)c1Br | 30.1% (inactive)
COc1ccc(S(=O)(=O)NCCc2c[nH]c3ccccc23)cc1OC | 0.91% (inactive)
O=[N+]([O-])c1cc(Cl)cc(/C=N/NC(=S)Nc2cc(S(=O)(=O)N3CCOCC3)ccc2Cl)c1O | 95.4% (active)
Cc1ccc(Cn2c(SCC(=O)N/N=C/c3ccccc3OCC(=O)O)nc3ccccc32)cc1 | 65.5% (active)
Cc1cc(F)ccc1S(=O)(=O)Nc1ncnc2scc(-c3ccc(F)cc3)c12 | 70.8% (active)

SMILES | inhibition
NS(=O)(=O)c1ccc(NC2=CC(c3ccc(F)cc3)N(c3ccc(S(N)(=O)=O)cc3)C2=O)cc1 (stereo not given) | 12.6% (inactive)
Cc1cccc(C)c1NC(=O)C(c1ccc(C(F)(F)F)cc1)n1c(=O)c(-c2ccco2)nc2ccccc21 (stereo not given) | 26.2% (inactive)
O=C(Nc1ccc(S(=O)(=O)Nc2nccs2)cc1)c1cc(-c2ccncc2)nc2ccccc12 | 65.2% (active)
Cc1nnc(SC(C(=O)Nc2cc(Cl)cc(Cl)c2)c2ccccc2)[nH]c1=O (stereo not given) | 64.1% (active)
O=C(N/N=C/c1cc(Cl)cc([N+](=O)[O-])c1O)C(O)(c1ccccc1)c1ccccc1 | 52.6% (active)
Cc1sc(NC(=O)c2ccc3ncsc3c2)c(C(N)=O)c1C | 18.1% (inactive)
CCOC(=O)c1csc(NC(=O)Nc2cccc(OC)c2)n1 | 29.9% (inactive)
Cc1ccc(S(=O)(=O)NCCC(c2ccccc2)c2ccccc2)cc1C(=O)O | 28% (inactive)
COc1ccccc1C1C(C#N)=C(N)Oc2c1c(-c1ccccc1)nn2-c1ccccc1 (stereo not given) | 30% (inactive)
C=CCn1c(=S)[nH]c2scc(-c3ccco3)c2c1=O | 27.3% (inactive)
O=C(Nc1nnc(-c2ccccc2)o1)c1cc(-c2cccs2)nc2ccccc12 | 68.2% (active)
Cc1ccc(CSc2nc(-c3ccccc3)c(C#N)c(=O)[nH]2)cc1 | 66.6% (active)
CC1(C(=O)NS(=O)(=O)c2ccc3ccccc3c2)CCN1C(=O)C1(c2ccc(Cl)cc2)CCC1 (stereo not given) | 72% (active)
O=C(COc1ccc([N+](=O)[O-])cc1)Nc1cccc(C(=O)Nc2ccccc2C(=O)O)c1 | 62.4% (active)
O=C(O)c1ccc(N/N=C/c2cn(-c3ccccc3)nc2-c2cccs2)cc1 | 61.1% (active)
CCn1c(SCC(=O)Nc2ccc(S(=O)(=O)Nc3onc(C)c3C)cc2)nnc1-c1ccccc1 | 22% (inactive)
COc1ccc(COC(=O)NC(C(=O)O)c2ccccc2)cc1 (stereo not given) | 2.31% (inactive)
CN1CCN(S(=O)(=O)c2cccc(C(=O)Nc3sccc3C#N)c2)CC1 | 24.8% (inactive)
CCOC(=O)c1cc2cc(-c3c(C(=O)OCC)oc4cc(O)cc(O)c4c3=O)ccc2o1 | 40.4% (active)
Cc1ccc(NC(=O)CSc2nc(CSc3ccc(C)cc3)cc(=O)[nH]2)cc1 | 53.5% (active)
Cc1oc2cc([N+](=O)[O-])c(O)c([N+](=O)[O-])c2c1C(=O)c1ccc(Br)cc1 | 50.2% (active)
O=C(O)c1ccc2c(c1)C(=O)N(c1ccc(/C=C/C(=O)c3ccccc3)cc1)C2=O | 65.3% (active)
COc1ccc(C(=O)/C=C/c2ccc(-c3ccccc3)cc2)cc1CSCC(=O)O | 85.1% (active)
O=C(NC(=S)Nc1ccccc1C(=O)O)c1ccc(-c2ccc(Br)cc2)o1 | 82.7% (active)
Cc1ccccc1-c1ccc2c(c1)O[C@@H](CN(C)Cc1ccc(C(=O)O)cc1)[C@@H](C)CN([C@H](C)CO)S2(=O)=O | 58.3% (active)
CCCc1ccc(OCC(=O)NNC(=S)NC(=O)c2ccco2)cc1 | 56.7% (active)
